Screening results as filed in PubChem.
ST2 inh: blocks human ST2 binding to IL-33 | Q01638 | AlphaLISA ST2-Fc/biotin-IL-33 interaction, 1 h | inhibition, % for hits at 17 µM | 78,000 compounds, 2.3% hits; in the data active = inhibition above about 30%
Target sequence (Q01638 whole entry, looked up): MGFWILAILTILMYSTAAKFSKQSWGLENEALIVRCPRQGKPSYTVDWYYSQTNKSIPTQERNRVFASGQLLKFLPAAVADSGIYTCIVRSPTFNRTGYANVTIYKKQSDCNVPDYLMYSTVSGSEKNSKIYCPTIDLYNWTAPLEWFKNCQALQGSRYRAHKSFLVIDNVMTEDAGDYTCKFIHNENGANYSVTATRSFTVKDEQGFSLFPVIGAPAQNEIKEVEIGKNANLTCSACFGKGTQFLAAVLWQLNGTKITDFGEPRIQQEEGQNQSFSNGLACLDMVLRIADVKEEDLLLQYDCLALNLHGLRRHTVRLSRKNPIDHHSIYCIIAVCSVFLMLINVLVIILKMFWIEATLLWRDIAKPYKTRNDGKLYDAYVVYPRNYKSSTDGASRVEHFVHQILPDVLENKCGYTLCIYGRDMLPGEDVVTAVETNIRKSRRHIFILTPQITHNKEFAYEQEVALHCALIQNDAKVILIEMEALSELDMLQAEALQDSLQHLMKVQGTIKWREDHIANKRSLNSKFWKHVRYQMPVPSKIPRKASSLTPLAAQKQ
An asterisk follows results filed as active; ! = a repeat was not active. The sample as a whole holds a higher share of hits than the screen did.

For Cc1ccccc1-c1cccc(C(=O)N2CCOC3(CNCCOC3)C2)c1 (centres undefined) the results were ST2 inh inactive.
For COc1cc(-c2cc(C)c3cccc(OC)c3n2)cc2c1OCCN(CC(N)=O)C2 the results were ST2 inh inactive.
For O=C(O)CN1C(=O)S/C(=C\c2ccco2)C1=O the results were ST2 inh 74%*.
CCOc1ccc(N2C(=O)[C@H]3C4c5ccccc5C([N+](=O)[O-])(c5ccccc54)[C@H]3C2=O)cc1 was read as ST2 inh inactive.
Screening Cc1nc(NC(=O)N2CCCN(C3CCCCC3)CC2)nn1C returned ST2 inh inactive.
For CCOC(=O)N1CCN(C(=O)COc2ccc(C(C)C)cc2)CC1 the results were ST2 inh inactive.
Screening CSCC(=O)Nc1nc2c(s1)C[C@]1(C)CC[C@@H]3[C@H](OC(=O)[C@H]3C)[C@H]1[C@@H]2C returned ST2 inh inactive.
O=C(Cn1ccc2ccccc2c1=O)NCC(=O)Nc1ccc(F)cc1 was read as ST2 inh inactive.
C=CCOc1cc(Br)c(/C=C2/NC(=O)NC2=O)cc1OC was read as ST2 inh inactive.
Screening COc1ccc(-c2csc(=Nc3ccccc3)n2CCCN(C)C)cc1 returned ST2 inh 44%*.
Screening O=[N+]([O-])c1cc(C(F)(F)F)ccc1NCCc1ccccc1 returned ST2 inh 33%*.
`Cc1c(Cl)cccc1NC(=O)C(NS(=O)(=O)c1cccs1)C(C)C` (centres undefined) gave ST2 inh inactive.
O=C1CC(N2CCN(c3ccc(F)cc3)CC2)C(=O)N1c1cccc([N+](=O)[O-])c1 (centres undefined) was read as ST2 inh inactive.
CCc1cc2c(=O)oc(-c3ccccc3C)nc2s1 was read as ST2 inh 33%*.
COc1ccc(N=Cc2cc(Cl)cc([N+](=O)[O-])c2O)cc1Cl was read as ST2 inh inactive.
`CCN1/C(=C/C=c2/sc3nc4ccccc4n3c2=O)C=Cc2ccccc21` gave ST2 inh 43%*.
Screening COc1cc(CN2CCN(C(=O)c3cc(OC)c(OC)c(OC)c3)CC2)cc(OC)c1 returned ST2 inh inactive.
Screening Cc1ncc(-c2c(-c3ccccc3)ncn2CCNC(=O)c2ccncc2)s1 returned ST2 inh inactive.
`O=C1N=C(N2CCCC2)S/C1=C\c1ccccc1O` gave ST2 inh inactive.
Cc1ccc(NCC(O)Cn2c(C)c(C)c3ccccc32)cc1C (centres undefined) was read as ST2 inh inactive.
`Cc1cnc(N2CCC(O)(c3ccccc3)CC2)nc1N(C)C` gave ST2 inh 35%*.
Screening CC1=NN(c2cccc(Br)c2)C(=O)/C1=C\c1ccc(-c2cccc([N+](=O)[O-])c2)o1 returned ST2 inh inactive.
CCc1[nH]nc2c1C(c1ccccc1OCCCn1ccnc1)CC(=O)N2 (centres undefined) was read as ST2 inh inactive.
Screening O=[N+]([O-])c1ccc(-c2nc(NC3CCCCC3)c3ccccc3n2)cc1 returned ST2 inh inactive.
`CCN(CCCNC(=O)c1cc2cc3ccc(Cl)cc3nc2o1)c1ccccc1` gave ST2 inh 34%*!.
`COc1ccc(-c2nn(-c3ccccc3C)cc2CNC2CCOCC2)cc1F` gave ST2 inh inactive.
Screening O=C(c1ccccc1Oc1ccccc1)N1CCOC2(CNCCOC2)C1 (centres undefined) returned ST2 inh inactive.
`COC(=NS(=O)(=O)c1ccc(Cl)cc1)c1ccccc1` gave ST2 inh inactive.
CCC(CC)n1nc(C)cc1NC(=O)c1ccco1 was read as ST2 inh inactive.
`CCOc1ccc(-c2csc(NC(=O)c3ccc(OC)c(OC)c3)n2)cc1` gave ST2 inh inactive.
`Nc1n[nH]c(C(=O)N2CCOC(C(F)(F)F)C2)c1-c1ccccc1` (centres undefined) gave ST2 inh inactive.
Cc1nc(-c2ccc(C(N)=O)cc2)cs1 was read as ST2 inh inactive.
For CCOc1ccc(N(C(C)C(=O)NCc2ccco2)S(C)(=O)=O)cc1 (centres undefined) the results were ST2 inh inactive.
For COc1ccc(NC(=O)COc2ccccc2)c([N+](=O)[O-])c1 the results were ST2 inh inactive.
Screening CN(C)c1ccc(C2SCCN2C(=O)c2ccc([N+](=O)[O-])cc2)cc1 (centres undefined) returned ST2 inh 30%*.
Screening O=C(O)C(Cc1c[nH]c2ccccc12)NC(=O)C12CC3CC(CC(C3)C1)C2 (centres undefined) returned ST2 inh inactive.
`O=C(Nc1ccc(N2CCCC2)cc1)c1ccccc1F` gave ST2 inh 68%*.
For O=C(O)CCCNS(=O)(=O)c1ccc2c(c1)OCCO2 the results were ST2 inh inactive.
COc1ccc(OC)c(-c2nc(Cn3nc(C)nc3C)c(C)o2)c1 was read as ST2 inh inactive.
Screening O=C(Nc1cccc(O)c1)c1ccc(Br)c(S(=O)(=O)N2CCCCCC2)c1 returned ST2 inh inactive.
For O=C(CSc1nc2ccccc2o1)Nc1ccccc1 the results were ST2 inh inactive.
CC(C)(C)c1ccc(C(=O)Nc2sc3c(c2C(N)=O)CCCC3)cc1 was read as ST2 inh inactive.
For O=C(CCN1CCCCO1)N1CC[C@@H](c2ccc3c(c2)OCO3)[C@H](O)C1 the results were ST2 inh inactive.
